TDP1 cell noCPT: qHTS for Inhibitors of human tyrosyl-DNA phosphodiesterase 1 (TDP1): qHTS in cells in absence of CPT. AID 686978, 2013. DT40 Tdp1-/- hTDP1 cells, no CPT, ATP luminescence, 48 h. Potency, µM (series often up to 46.2 µM), for the others: top-dose activity change, negative = growth inhibition, actives largely listed as inhibitors. hit rate 15% among 420,000; note: % is set by controls: 0 for no effect and ±100 for the full control effect; nearly all actives have a fitted effect of over 55% in size
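Chicken DT40 Tdp1-/- cells complemented with human TDP1, screened without camptothecin (DMSO vehicle only), 400 cells/well. Compounds pin-transferred, cells incubated at 37 °C for at least 48 hr. Growth read as ATP-dependent luminescence (CellTiter-Glo, 30 min at RT).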
S2 tox: viability counter-screen for ATXN expression inhibitors. S2 cells (HEK-293 line with an ATXN2-luciferase reporter) viability, CellTiter-Fluor protease fluorescence, 24 h. AID 651635. hit rate 0.49% among 400,000. Potency, µM (series often up to 56.7 µM), most hits filed as cytotoxic; note: nearly all actives have a fitted effect of over 40% in size
HepG2 tox: HepG2 cytotoxicity, counter-screen for TGF-b inhibitors | Potency, µM (top dose mostly 46.1 µM), without a hit: top-dose activity change, negative = cytotoxicity, actives largely listed as cytotoxic | HepG2 CAGA-GFP viability, ATP luminescence, 18 h | hit rate 0.76% among 410,000
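CellTiter-Glo luminescence gave cytotoxicity after 18 hours at 37 degrees C. The cells were HepG2 CAGA-GFP in 1% FBS DMEM, stimulated with 500 pg/mL TGF-beta after compound addition. %Activity was normalised to no-cell wells (complete cell-killing) and DMSO (no toxicity), and curves were fitted and classified.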
ATXN2 expr inh: reduces ATXN2 reporter expression in HEK-293 cells | hit rate 0.72% among 360,000 | Potency, µM (highest dose often 57 µM), without a hit: top-dose activity change, negative = inhibition, actives largely listed as inhibitors | HEK-293 ATXN2-luciferase reporter, luminescence, 24 h; note: % is set by controls: 0 for no effect and ±100 for the full control effect; nearly all actives have a fitted effect of over 55% in size
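qHTS (up to 57 uM final) was run with 24 h compound exposure of reporter cells at 37 °C. Each well was multiplexed: SteadyGlo luminescence measured ATXN2-luciferase expression after a fluorogenic Gly-Phe-AFC viability readout (25 uM final).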
TGFb SMAD3 inh: blocks TGF-b signaling; HepG2 CAGA-GFP TGF-b/SMAD3 reporter, GFP fluorescence, 18 h; TGF-beta stimulated, 500 pg/mL final; Potency, µM (top dose mostly 46.1 µM), without a hit: at the highest dose activity, negative = inhibition, hits mostly inhibitors; AID 588855; hit rate 1.2% among 410,000; note: % is set by controls: 0 for no effect and ±100 for the full control effect; nearly all actives have a fitted effect of over 65% in size
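HEPG2 CAGA-GFP, 1000 cells/well; 2 h settle, 37 C; cpd via pin tool; TGF-b 500 pg/mL final; 18 h, 37 C; GFP imaging ex488/em500-530; %Activity normalised to -TGF-b and +DMSO controls; CRC fit, curve class.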
TDP1 cell CPT: DT40-hTDP1 cell growth loss with CPT | chicken DT40 Tdp1-/-;hTDP1 cells + 20 nM CPT, ATP luminescence, 48 h | Potency, µM (titrated, usually from 46.2 µM), without a hit: at the top dose activity change, negative = growth inhibition, hits mostly inhibitors | hit rate 12% among 420,000 | AID 686979; note: % is set by controls: 0 for no effect and ±100 for the full control effect; nearly all actives have a fitted effect of over 55% in size
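Cell growth measured by CellTiter-Glo luminescence after a minimum 48 h, 37 C compound exposure with 20 nM CPT in Tdp1-knockout DT40 cells stably expressing hTDP1, seeded 400/well; qHTS titration format.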
Numbers without * were called inactive; i = inactive; ? = inconclusive; · = not tested or not shown; ! = repeats disagree; [ ] = another dose, or the depositor's remark. A selection: hits, their analogues and other compounds. The true share with any hit is near 17%. Calls come from the whole dose curve; as a rule, active = well fitted curve in the direction sought with a large enough effect; inconclusive = small, poorly fitted or top-dose-only effect, or another doubt; inactive = no such curve, though single readings can be large; an effect the other way counts as inactive or inconclusive. Potency is the fitted concentration of half-maximal effect.

SMILES	TDP1 cell noCPT	S2 tox	HepG2 tox	ATXN2 expr inh	TGFb SMAD3 inh	TDP1 cell CPT
CNC(=O)C[C@H]1C(=O)N(Cc2ccccc2)C[C@@H]1Cc1ccccc1	6.2%	i	0.3%	8.7%	4.1%	-2.6%
CCOc1cc(C2C(C(=O)OC)=C(C)NC3=C2C(=O)c2ccccc23)cc(Br)c1OCC (stereo unspecified)	5.17µM*	?	-26.6%	-18.5%	1.8%	?
Cc1c(C(=O)NCc2cccc(Br)c2)oc2ccc3c(c12)C(=O)CC(C)(C)O3	14.6µM*	·	-7.1%	·	·	?
Cc1cccc(NC(=O)c2ccccc2NC(=O)c2ccccc2)n1	18.4µM*	?	-26.8%	·	?	?
CCCC[C@@H]1CNC(=O)C(=O)N1CCCCC1CCCCC1	?	i	·	-9.0%	·	?
N/C(=N\N=C/c1ccc(F)cc1)N/N=C\c1ccc(F)cc1	?	?	-131.5%	·	?	?
CCCCN1C(=O)C(CC(=O)NC2CC2)CC(C(=O)N2CCOCC2)=C1C (stereo unspecified)	8.4%	i	0.9%	4.9%	32.9%	-1.3%
CCOc1ccccc1/C=C(/NC(=O)c1ccccc1)C(=O)N1CCCCC1	?	?	4.8%	5.1%	20.2%	?
O=C(Cc1ccc(Cl)cc1)Nc1nc2ccccc2[nH]1	2.06µM*	i	-36.8%	-12.0%	-20.2%	5.17µM*
CCOc1ccccc1N(CC(=O)NC1CCCC1)S(=O)(=O)c1ccc(C)cc1	20.6µM*	i	-17.7%	-27.7%	0.6%	?
CCNc1nc(OC)nc(N2CCC(Cc3ccccc3)CC2)n1	?	i	-7.4%	-11.0%	?	?
CCOC(=O)C1=C(C)N=C2SCCC(=O)N2C1c1ccc(OCc2ccccc2)cc1 (stereo unspecified)	?	i	-5.7%	-9.5%	?	2.9%
COc1ccc(Cn2c(C(=O)O)c(CNCc3ccccc3F)c3ccc(OC)cc32)cc1	16.4µM*	·	-46.8%	·	·	?
Cc1ccc(C23CC4CC(CC(NC(=O)NCCN(C)C)(C4)C2)C3)cc1	23.1µM*	i	-102.9%	?	?	?
C=C1C(=O)[C@]23C[C@H]1CC[C@H]2[C@]1(C)[C@@H](OC(C)=O)CC[C@@](C)(C(=O)O)[C@H]1C[C@@H]3O	1.03µM*	·	-79.4%	3.16µM*	5.62µM*	1.03µM*
O=S(=O)(c1cccc(Cl)c1)c1nnn2c1nc(NCc1ccc3c(c1)OCO3)c1sccc12	23.1µM*	i	-0.5%	-6.5%	-8.5%	?
CCOC(=O)CSc1nc2ccccc2c(=O)n1Cc1ccco1	-10.2%	i	-1.6%	-10.8%	-17.3%	-0.6%
CCOC(=O)C1=CC[C@@H](c2ccccc2)N(S(=O)(=O)c2ccc(C)cc2)[C@H]1C=C(C)C	11.6µM*	?	-27.2%	-19.4%	-28.7%	16.4µM*
CCOC(=O)c1[nH]c2cc3c(cc2c1NC(=O)CN1CCCC1)OCO3	?	i	7.5%	3.8%	-20.6%	-7.4%
COc1ccccc1N1CCN(C(=O)C2CCCN(S(=O)(=O)c3ccc4c(c3)oc(=O)n4C)C2)CC1 (stereo unspecified)	8.2µM*	i	-12.1%	-24.1%	-23.0%	25.9µM*
Cc1cc(C)cc(N2C(=O)CC(Cn3nc(C)cc3C)C2=O)c1 (stereo unspecified)	-19.1%	i	-41.3%	-4.0%	9.6%	?
O=c1[nH]c(COc2ccc(Br)cc2Cl)nc2ccccc12	?	i	-21.6%	35.5%	-26.8%	20.6µM*
CC1CCC2(CC1)NC(=O)N(CC(=O)Nc1cccc(C#N)c1)C2=O (stereo unspecified)	2.4%	i	-2.2%	0.5%	1.3%	-16.9%
CCCCn1c(N)c(N(CCC(C)C)C(=O)CN2C(=O)C3CCCCC3C2=O)c(=O)[nH]c1=O (stereo unspecified)	-4.2%	i	5.1%	4.8%	5.0%	-21.9%
COc1cc(C(=O)Nc2nc(OC)c(-c3ccccc3)c(OC)n2)cc(OC)c1OC	18.4µM*	i	-5.2%	-1.4%	-3.2%	?
SMILES	TDP1 cell noCPT	S2 tox	HepG2 tox	ATXN2 expr inh	TGFb SMAD3 inh	TDP1 cell CPT
COC(=O)c1cc(=O)nc(NNC(C)=O)s1	-5.2%	i	2.0%	5.3%	0.9%	-1.6%
CC(=O)Nc1ccc(NC(=O)[C@H](C)NC(=O)c2ccco2)cc1	6.6%	i	-0.5%	1.3%	-1.0%	9.7%
O=C1c2ccccc2NC(c2ccc3c(c2)OCO3)N1Cc1ccco1 (stereo unspecified)	?	·	-16.8%	·	-6.4%	?
COC(=O)c1c(-c2cccnc2)csc1NC(=O)c1ccc2c(c1)OCO2	23.1µM*	i	-5.2%	27.0%	2.3%	?
COc1ccc2c(c1)-c1nc(-n3ncc(C(=O)NC(C)(C)CO)c3C3CC3)ncc1CC2	?	i	·	·	·	12.4%[9.04 µM]
Brc1ccc(-c2ccc(CNCCSc3nnnn3-c3ccccc3)o2)cc1	?	i	-48.5%	-22.6%	?	?
COc1cc(CN2CCC(C(=O)NC(c3ccccc3)c3ccsc3)CC2)cc(OC)c1 (stereo unspecified)	20.6µM*	i	-47.4%	-12.7%	-1.0%	16.4µM*
COc1ccc(S(=O)(=O)Nc2cccc(N(C)S(C)(=O)=O)c2)cc1Br	20.6µM*	?	4.5%	-10.9%	?	?
Cn1ccnc1SCC(=O)Nc1ccc(Cl)cn1	0.0%	i	10.2%	8.7%	-6.4%	11.6%
Cc1nc(N2CCCCCC2)c2ccccc2n1	20.6µM*	·	-1.4%	·	?	?
CCN1CCN(CCNC(=O)c2ccc(/C=C3/Sc4ccccc4N(Cc4cccc(Cl)c4)C3=O)cc2)CC1	18.4µM*	28.2µM*	22.4µM*	25.1µM*	?	18.4µM*
Oc1ccc(Nc2nc(-c3ccccc3F)nc3ccccc23)cc1	-20.5%	i	-12.9%	-30.3%	1.6%	-17.3%

High-throughput results from PubChem BioAssay.
